Compound activity from PubChem BioAssay.
FBW7 act: human FBW7 E3 ligase activation, primary screen; AlphaScreen FBW7–phospho-cyclin E peptide binding, activator screen; normalized activity (activation), % at 26.1 µM; 0.13% of 650,000 active; AID 1259310; in the data active means normalized activity above about 1.9%;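 further: purified mutant Fbw7 with reduced substrate affinity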
TEAD-YAP block: TEAD-YAP interaction inhibition. HEK-TIYL cells, TEAD-Gal4/YAP UAS-luciferase luminescence. inhibition, % at 9.12 µM. 1.4% of 640,000 active. AID 1259422; in the data active means inhibition above about 32%
GPR151 activ: human GPR151 activation | Q8TDV0 | PathHunter beta-arrestin GPR151 cells, luminescence | activation, % at 11.2 µM | 1% of 650,000 active | AID 1508602; in the data active means activation above about 4.9%
MITF primary: human MITF inhibition, primary screen; AlphaScreen MITF homodimerization, bead proximity signal; O75030; 0.91% of 650,000 active; inhibition, % at 2.6 µM; AID 1259374; in the data active means inhibition above about 50%
GPR151 confirm: human GPR151 activation, confirmation screen. activation, % at 11.2 µM. GPR151 PathHunter beta-arrestin cells, luminescence, 90 min; % of EA-reagent control over plate median. shares compounds with GPR151 activ. 6,700 tested, under 10 active;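 active means mean percent activation across replicates above the confirmation screen cutoff of 4.91%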
GPR119 ag: activates human GPR119 in a GPR151 counter-screen; shares compounds with GPR151 activ; 0.3% of 6,700 active; GPR119 PathHunter beta-arrestin cells, luminescence, 90 min; 0 = compound-well median, 100 = enzyme-acceptor control; activation, % at 11.2 µM;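 active means mean percent activation in the counterscreen above 29.09%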;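 further: counterscreen on off-target GPR119 to flag nonselective hits from the GPR151 activator screen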
Target sequence (Q8TDV5 whole entry, looked up): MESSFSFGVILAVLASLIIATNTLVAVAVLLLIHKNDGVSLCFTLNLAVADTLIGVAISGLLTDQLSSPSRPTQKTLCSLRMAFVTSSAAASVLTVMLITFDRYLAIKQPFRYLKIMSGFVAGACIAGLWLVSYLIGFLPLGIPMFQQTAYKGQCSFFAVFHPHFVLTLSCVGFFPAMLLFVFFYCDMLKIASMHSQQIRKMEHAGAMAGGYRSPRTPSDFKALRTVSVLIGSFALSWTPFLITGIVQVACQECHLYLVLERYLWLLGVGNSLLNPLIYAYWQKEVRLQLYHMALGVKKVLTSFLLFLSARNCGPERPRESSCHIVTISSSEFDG
Large screens that a line does not name were inactive (follow-up assays come after a bar, where shown). Only some compounds are listed: those with a hit (about 3.4% of all), similar ones and a draw of the others.

CS(=O)(=O)N1CCN(Cc2ccco2)CC1	none
CCOC(=O)CSc1nnc2c3c(C)c(C)sc3ncn12	GPR151 activ 5.8 | GPR151 confirm inactive | GPR119 ag inactive
CC(=O)Nc1ccnn1C1CCN(Cc2ccc(-c3ccccc3)cc2)CC1	none
CC1(C)CC(=O)C2=C(C1)OC1=C(C(=O)CC(C)(C)C1)C2c1cc(Cl)cc(Cl)c1OCc1ccc(Cl)cc1Cl	GPR151 activ 5.5 | GPR151 confirm inactive | GPR119 ag inactive
CC(NC(=O)CSc1nc2ccccc2c(=O)n1CCCO)c1ccccc1 (configuration not stated)	GPR151 activ 6.5 | GPR151 confirm inactive | GPR119 ag inactive
O=C(C[n+]1cccc2ccccc21)c1ccc(-c2ccccc2)cc1	none
Cc1nccn1CC(O)COc1cccc2ccccc12 (configuration not stated)	none
CCOc1ccccc1CNCc1c(C(=O)O)n(CC)c2cc(OC)ccc12	none
Cc1cc(=O)[nH]c(SC(C)C(=O)Nc2cccc(Cl)c2)n1 (configuration not stated)	GPR151 activ 8.7 | GPR151 confirm inactive | GPR119 ag inactive
Cc1ccc(CNC(=O)c2sccc2-n2cccc2)cc1	GPR151 activ 5.6 | GPR151 confirm inactive | GPR119 ag inactive
Cc1ccc(NC(=O)c2ccc(C(F)(F)F)cc2)cc1	none
CCOCCn1c(=NC(=O)CN2C(=O)CCC2=O)sc2cc(Br)ccc21	GPR151 activ 5.8 | GPR151 confirm inactive | GPR119 ag inactive
CC(=O)CCCC(C)CCCC(C)CCCC(C)C (configuration not stated)	none
Oc1ccc(CCNc2nc(NC3CCN(Cc4ccccc4)CC3)nc3c2ncn3-c2ccsc2)cc1	GPR151 activ 5.6 | GPR151 confirm inactive | GPR119 ag inactive
Cc1cc2[nH]c(=O)c(=O)[nH]c2c(Br)c1C	none
c1ccc(CN2CCC(N3CCN(C4CCCCC4)CC3)CC2)cc1	none
COc1ccc(OC)c(S(=O)(=O)Nc2cc3c(C(C)=O)c(C)oc3c3ccccc23)c1	GPR151 activ 5.7 | GPR151 confirm inactive | GPR119 ag inactive
Cc1cc(N2C(=O)CSC23C(=O)Nc2ccccc23)ccc1Br (configuration not stated)	none
CCOc1ccc(OCCC(=O)OCc2ccc([N+](=O)[O-])cc2)cc1	none
O=C1OC(/C=C/c2cccc(Cl)c2Cl)=NC/1=C\c1ccccc1C(F)(F)F	GPR151 activ 5.8 | GPR151 confirm inactive | GPR119 ag inactive
CCN(c1ccccc1)S(=O)(=O)c1nnc(NC(=O)c2ccccc2OC)s1	GPR151 activ 5.0 | GPR151 confirm inactive | GPR119 ag inactive
O=C(Cn1cc([N+](=O)[O-])cn1)n1cccn1	GPR151 activ 5.5 | GPR151 confirm inactive | GPR119 ag inactive
CCOc1cc(C=O)ccc1OCC(=O)Nc1cccc(C)c1C	none
O=C(CSc1ccc([N+](=O)[O-])cn1)Nc1ccc(Oc2ccccc2)cc1	none
CCOC(=O)c1c(NC(=O)c2cc(=O)c3ccccc3o2)sc2c1CCN(C(C)=O)C2	GPR151 activ 6.0 | GPR151 confirm inactive | GPR119 ag inactive
COc1cc(-c2ccc(NCC3CC3)nc2)cc(OC)c1OC	none
CC(C)N(CCNC(=O)c1cnc(Oc2ccccc2)s1)C(C)C	none
CCN(CC)S(=O)(=O)c1ccc(S(=O)(=O)c2ccc(S(=O)(=O)N(CC)CC)cc2)cc1	GPR151 activ 5.9 | GPR151 confirm inactive | GPR119 ag inactive
CC(C)(C)NC(=O)C1CCCN(C(=O)Nc2ccc(Cl)cc2)C1 (configuration not stated)	none
CC(=O)c1ccc(Nc2c(C)n(C)n(-c3ccccc3)c2=O)cc1	none
O=C1N(C2CCCC2)C[C@@H]2C[C@@H](c3cccn3-c3nccs3)N3CCC[C@@]123	GPR151 activ 6.4 | GPR151 confirm inactive | GPR119 ag inactive
CCOc1cc(/C=N/NC(=O)C(O)c2ccccc2)cc(Br)c1O (configuration not stated)	none
CSc1cccc(NC(=O)COc2ccc(S(=O)(=O)NC3CCCCC3)cc2)c1	GPR151 activ 5.3 | GPR151 confirm inactive | GPR119 ag inactive
COc1ccc(C(=O)OCC2CC(c3ccccc3)=NO2)cc1OC (configuration not stated)	none
CCOc1cc(C)c(C(C)C)cc1S(=O)(=O)N(CC)CC	GPR151 activ 16 | GPR151 confirm inactive | GPR119 ag inactive
CCN(Cc1ccccc1)C(=O)Cn1c(=O)n(-c2ccc(OC)cc2)c(=O)c2ccccc21	GPR151 activ 7.9 | GPR151 confirm inactive | GPR119 ag inactive
COc1ccc(S(=O)(=O)NCC2CCCN(Cc3ccncc3)C2)cc1 (configuration not stated)	none
CCC1=C(C(=O)OC)C(c2ccccc2OC)n2ncnc2N1 (configuration not stated)	none
